The test system of assay [1] is Plasmodium falciparum Sir2 (PF13_0152, Sir2A). The assay can be described thus: pfSir2 binders on small-molecule microarrays, primary screen, biochemical, small-molecule microarray, 635 nm fluorescence (AID 1098).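 Further: score merges spot fluorescence intensity with its signal-to-noise ratio.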 Particulars: small-molecule microarray binding, fluorescence 635 nm; higher = more signal.
Assay [2] can be described thus: small-molecule microarray binders of probe aDKK1, primary screen, biochemical, biotinylated probe, 635/667 nm fluorescence (AID 1099).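 Further: score merges 667nm spot fluorescence with signal to noise across triplicate slides; reference of the scale not given here.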 Particulars: higher = more signal.
Assay [3] can be described thus: small-molecule microarray binders of probe aCHRDL2, primary screen, biochemical, biotinylated probe, 635/667 nm fluorescence (AID 1100). Particulars: higher = more signal.
Assay [4] can be described thus: splicing luciferase reporter signal modulators, primary screen, spliceosome inhibition project, cell-based, HEK293, splice +/- reporter (AID 1101).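 Further: HEK293 cells carrying a splicing-competent luciferase reporter gene; test concentration not given here.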 Particulars: luminescence, 24 h, higher = more signal, called active from +8 up or from −8 down. Background: In a reporter assay the amount or activity of a reporter protein is the signal.
Assay [5] addresses Fibroblast growth factor 10 (Homo sapiens) (UniProt O15520). The experiment in a line: FGF10 binders on small-molecule microarrays, primary screen, biochemical, small-molecule microarray, 635 nm fluorescence (AID 1102). Particulars: FGF10 binding, fluorescence 635 nm, higher = more signal.
In assay [6] the test system is glycogen synthase kinase-3 (GSK3A per assay name; protocol says GSK3B). The experiment in a line: GSK3 binders on small-molecule microarrays, primary screen, biochemical, small-molecule microarray, 635 nm fluorescence, GSK3A (AID 1103). Further: the record names both GSK3A and GSK3B. Particulars: small-molecule microarray binding, fluorescence 635 nm; higher = more signal.
For assay [7], the target named is Epidermal growth factor receptor (Homo sapiens) (UniProt P00533). The experiment in a line: EGFR binders on small-molecule microarrays, primary screen, biochemical, small-molecule microarray, 635 nm fluorescence (AID 1104).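 Further: score merges 667 nm emission intensity with spot signal to noise over triplicate slides.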 Particulars: EGFR binding, higher = more signal.
Sequence of Epidermal growth factor receptor (Homo sapiens) (P00533 whole entry, looked up): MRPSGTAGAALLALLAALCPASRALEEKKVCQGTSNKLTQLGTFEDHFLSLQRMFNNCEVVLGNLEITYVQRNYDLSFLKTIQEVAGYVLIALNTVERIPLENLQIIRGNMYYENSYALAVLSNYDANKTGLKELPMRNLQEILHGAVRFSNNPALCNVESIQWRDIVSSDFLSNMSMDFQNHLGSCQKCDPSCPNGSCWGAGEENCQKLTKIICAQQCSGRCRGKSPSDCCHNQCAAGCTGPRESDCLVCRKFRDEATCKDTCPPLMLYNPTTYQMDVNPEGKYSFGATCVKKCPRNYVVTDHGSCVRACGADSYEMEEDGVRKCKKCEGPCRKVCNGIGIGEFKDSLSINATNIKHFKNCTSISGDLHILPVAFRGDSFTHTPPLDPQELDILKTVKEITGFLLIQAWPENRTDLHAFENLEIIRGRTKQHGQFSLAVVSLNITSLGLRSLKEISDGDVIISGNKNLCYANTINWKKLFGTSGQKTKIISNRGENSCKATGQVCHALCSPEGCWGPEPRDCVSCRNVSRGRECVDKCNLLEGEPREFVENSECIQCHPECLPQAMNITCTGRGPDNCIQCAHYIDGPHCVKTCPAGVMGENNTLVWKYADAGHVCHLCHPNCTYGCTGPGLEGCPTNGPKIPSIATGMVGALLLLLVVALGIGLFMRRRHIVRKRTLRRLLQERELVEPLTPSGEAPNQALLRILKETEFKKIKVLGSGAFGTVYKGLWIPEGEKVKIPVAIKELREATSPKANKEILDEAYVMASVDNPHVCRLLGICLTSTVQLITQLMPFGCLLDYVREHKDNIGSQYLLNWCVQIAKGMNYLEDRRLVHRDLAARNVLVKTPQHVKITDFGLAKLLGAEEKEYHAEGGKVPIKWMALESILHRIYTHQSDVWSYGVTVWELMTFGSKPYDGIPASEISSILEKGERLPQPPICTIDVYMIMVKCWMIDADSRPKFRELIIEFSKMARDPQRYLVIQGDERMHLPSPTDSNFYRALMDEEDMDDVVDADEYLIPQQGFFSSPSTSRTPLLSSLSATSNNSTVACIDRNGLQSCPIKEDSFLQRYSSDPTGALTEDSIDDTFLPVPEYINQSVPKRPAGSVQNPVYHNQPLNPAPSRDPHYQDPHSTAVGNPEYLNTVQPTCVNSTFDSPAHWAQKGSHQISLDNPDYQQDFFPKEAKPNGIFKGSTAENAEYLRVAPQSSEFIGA
In assay [8] the target is Follistatin-related protein 3 (Homo sapiens) (UniProt O95633). The assay can be described thus: FSTL3 binders on small-molecule microarrays, primary screen, biochemical, small-molecule microarray, 635 nm fluorescence (AID 1105).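 Further: score merges emission near 667 nm and signal to noise per printed spot across three slides.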 Particulars: FSTL3 binding, higher = more signal.
Sequence of Follistatin-related protein 3 (Homo sapiens) (O95633 whole entry, looked up): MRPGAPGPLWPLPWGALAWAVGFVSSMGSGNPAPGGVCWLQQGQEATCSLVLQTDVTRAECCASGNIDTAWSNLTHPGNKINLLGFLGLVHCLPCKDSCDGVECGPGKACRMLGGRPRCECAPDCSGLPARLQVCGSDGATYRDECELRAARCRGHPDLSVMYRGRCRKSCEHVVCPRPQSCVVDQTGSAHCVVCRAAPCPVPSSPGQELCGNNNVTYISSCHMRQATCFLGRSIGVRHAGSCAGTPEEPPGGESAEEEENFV
The target of assay [9] is Dickkopf-related protein 1 (Homo sapiens) (UniProt O94907). The assay can be described thus: DKK1 binders on small-molecule microarrays, primary screen, biochemical, small-molecule microarray, 635 nm fluorescence scan (AID 1106).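 Further: score merges emission near 667 nm with signal to noise over three replicate slides.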 Particulars: DKK1 binding, higher = more signal.
Sequence of Dickkopf-related protein 1 (Homo sapiens) (O94907 whole entry, looked up): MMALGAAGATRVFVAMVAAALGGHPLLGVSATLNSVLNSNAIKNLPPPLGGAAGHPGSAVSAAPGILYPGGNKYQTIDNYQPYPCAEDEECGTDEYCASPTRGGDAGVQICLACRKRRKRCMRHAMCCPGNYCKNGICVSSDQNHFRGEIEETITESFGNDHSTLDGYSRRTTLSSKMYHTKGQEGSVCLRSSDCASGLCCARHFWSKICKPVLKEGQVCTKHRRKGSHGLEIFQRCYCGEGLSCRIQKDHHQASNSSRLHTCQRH
The test system of assay [10] is Inhibin beta A chain (activin A). The assay can be described thus: INHBA (activin A) binders on microarrays, primary screen, biochemical, small-molecule microarray, 635 nm fluorescence scan (AID 1107).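 Further: mouse activin A protein probed at 4.33 µg/mL on printed slides; score merges bound-protein fluorescence near 667 nm with spot signal-to-noise.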 Particulars: small-molecule microarray binding, higher = more signal.

This note sets out measurements from PubChem BioAssay.

Activity calls are given as the source filed them.

Sequence of Fibroblast growth factor 10 (Homo sapiens) (O15520 whole entry, looked up): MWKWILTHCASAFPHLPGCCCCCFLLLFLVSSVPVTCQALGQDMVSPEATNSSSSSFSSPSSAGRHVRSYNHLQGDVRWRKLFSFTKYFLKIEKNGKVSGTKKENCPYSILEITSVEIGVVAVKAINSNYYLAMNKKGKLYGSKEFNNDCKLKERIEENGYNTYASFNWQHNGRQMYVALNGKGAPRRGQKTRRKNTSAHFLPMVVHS

With `COc1cc2c(cc1OC)CN(C(=O)[C@H]1[C@@H]3C(=O)O[C@@H](c4ccccc4)[C@@H](c4ccccc4)N3[C@@H](c3ccc(O)cc3)[C@]13C(=O)Nc1ccc(C#CC4=CCCCC4)cc13)CC2`, the composite z-score turned out to be 1.32 in assay [1]; 0.817 in assay [2]; 0.785 in assay [3]; 1.14 in assay [5]; 1.29 in assay [6]; 0.405 in [7]. In addition, the composite z-score in assay [8] was 1.43; in [9] it was 0.779; in assay [10], -0.301. In addition, the z-score in [4] is -0.58 (inactive).

Take `O=C1OCCC/C=C\[C@H]2OC34C=CCN(Cc5ccccc5)C(=O)[C@H]3N(CCCCCCO)C(=O)[C@@H]4C12` (stereo not given in full): the composite z-score in assay [1] is -0.0862; in [2], 0.227; in assay [3] it was 0.932; in assay [5], -0.942; in assay [6], -0.457; in [7], -1.69. In addition, the composite z-score in assay [8] is -1.27; in assay [9], -1.69; in assay [10], -0.546. In addition, in assay [4], the z-score is -0.286 (inactive).

`[N-]=[N+]=NCc1ccccc1[C@@H]1OC(c2ccc(OCCCO)cc2)=N[C@]1(Cc1ccccc1N=[N+]=[N-])C(=O)N1CCOCC1`: the composite z-score in assay [1] was 0.814; in assay [2] it was 1.22; in [3], 1.35; in [5], 1.33; in [6] it was 1.3; in assay [7] it was 0.248. Further, the values for the composite z-score in [8], in assay [9] and in assay [10] were 0.783, 0.231 and 0.73, respectively. In [4], the z-score was 0.783 (inactive).

Consider `C[C@]1(C(=O)NC2CC2)c2ccccc2C(=O)N(Cc2cc(C(F)(F)F)cc(C(F)(F)F)c2)[C@H]1c1ccc(CO)cc1`, for which the composite z-score in assay [1] was 1.56; in [2], 0.757; in assay [3], 0.298; in assay [5], 0.711; in [6], 0.948; in assay [7] it was 0.279. The composite z-score worked out at 0.865 in assay [8], 0.585 in assay [9] and 0.592 in assay [10]. Also, the z-score in assay [4] is -0.402 (inactive).

Take `CCOC(=O)[C@H]1C/C=C/C[C@H](C(=O)OCC)C(=O)O[C@H]2[C@@H](OC)O[C@H](CO)[C@@H](OC(=O)Nc3cccc(F)c3)[C@@H]2OC1=O`: the composite z-score in [1] is 1.39; in [2], -0.438; in assay [3], -0.174; in assay [5], 0.687; in assay [6] it was 0.327; in assay [7], -0.226. The composite z-score in [8] is -0.0088; in assay [9], 0.254; in [10], 0.519. In [4], the z-score is 0.68 (inactive).

As to `C[C@@]1([C@@H](NC(=O)c2ccccc2)c2ccc(-c3ccccc3)cc2)C[C@H]1C1CCCCC1`, the composite z-score in [1] was -0.443; in [2], 1.18; in assay [3] it was 1.26; in assay [5], -0.145; in [6], -0.82; in assay [7] it was -0.573. In addition, the results for the composite z-score in [8], in assay [9] and in assay [10] were -0.503, -0.932 and 1.09, respectively. Besides, the z-score in assay [4] was 0.665 (inactive).

As for `C=CCC(OC(C)=O)[C@@H]1[C@@H](N(Cc2ccc(-c3ccccc3)cc2)C(=O)Cc2ccc(F)cc2)c2cc(OCCCO)ccc2N1C(=O)c1ccc(-c2ccccc2)cc1` (stereo not given in full), the composite z-score in assay [1] was 0.152; in [2] it was -0.0501; in [3], 0.216; in assay [5], 0.152; in [6] it was -1.02; in assay [7] it was -0.376. Also, the composite z-score in assay [8] is 0.268; in assay [9] it was -0.282; in [10], 0.778. The z-score in [4] is -2.23 (inactive).

Consider `Cc1ccc(C(C)CC(O)C2C=CC3C(=O)N(C)C(=O)C3N2NC(=O)OC(C)(C)C)o1` (stereo not given), for which the composite z-score was determined as 1.07 in assay [1]; 0.202 in [2]; 0.0719 in assay [3]; 0.803 in [5]; 1.29 in assay [6]; 0.96 in assay [7]. Further, the composite z-score in [8] was 1.3; in [9] it was 0.837; in assay [10], -0.0924. Moreover, the z-score in [4] was 1.92 (inactive).

`COc1ccc([C@H]2C[C@H]3C(Br)=C[C@@H]2C(=O)[C@]32CO2)cc1`: the composite z-score was 0.0371 in assay [1]; -0.308 in [2]; -0.193 in assay [3]; -0.105 in assay [5]; -0.515 in assay [6]; 0.427 in assay [7]. The composite z-score in assay [8] turned out to be 0.202; in assay [9] it was 1.03; in assay [10], 1.52. Also, in assay [4], the z-score was -0.613 (inactive).

As to `CCN(CC)c1ccc(N2CC=CC34O[C@@H]5/C=C\CCC(C)OC(=O)C5[C@H]3C(=O)N(C(CO)C(C)C)[C@@H]4C2=O)cc1` (stereo not given in full), the composite z-score is 0.492 in assay [1]; -0.204 in assay [2]; 0.0959 in assay [3]; -0.709 in assay [5]; -0.806 in assay [6]; -0.532 in assay [7]. The composite z-score in assay [8] is -1.1; in assay [9], -0.41; in assay [10], 1.15. Moreover, the z-score in assay [4] is -0.208 (inactive).

`CC(C)(C)OC(=O)CC[C@]1(C(=O)NCC(O)CO)COC(c2ccc(OCCCO)cc2)=N1` (stereo not given in full): the composite z-score in assay [1] is 0.304; in assay [2] it was 0.747; in assay [3] it was 0.788; in assay [5] it was 0.145; in [6], 0.435; in assay [7] it was -0.172. For the same compound, the composite z-score in assay [8] is -0.952; in assay [9], -1.01; in assay [10], 0.173. Moreover, the z-score in assay [4] is 0.646 (inactive).

Regarding `COC(=O)c1c(CC[C@@H](CO)NC(=O)N[C@@H](C)Cn2cc(C3(O)CCCCC3)nn2)oc(C(C)=O)c1C(=O)OC`, the composite z-score in assay [1] was 1.35; in assay [2], -0.0465; in assay [3], -0.481; in assay [5], 1.2; in assay [6], 1.25; in assay [7], 0.763. Moreover, the results for the composite z-score in assay [8], in assay [9] and in assay [10] were 1.27, 0.892 and -0.216, respectively. Further, the z-score in assay [4] is -2.26 (inactive).

`C=CCOC(=O)[C@H]1[C@@H]2C(=O)O[C@@H](c3ccccc3)[C@@H](c3ccccc3)N2[C@@H](c2ccc(OCCOC(=O)[C@@H]3C[C@@H]4C(=O)N[C@@H](CCCCN(C)C)C(=O)N4[C@@H]3c3ccc(O)cc3)cc2)[C@]12C(=O)Nc1ccc(I)cc12`: the composite z-score in assay [1] is 1.04; in [2] it was 0.26; in [3], -0.0178; in assay [5], 0.735; in assay [6], 1.32; in [7] it was 0.537. Besides, the composite z-score was 1.08 in [8], 1.06 in assay [9] and -0.389 in [10]. Besides, the z-score in assay [4] is -0.433 (inactive).

With `CN(C)CCCNC(=O)[C@@]1(C)c2ccccc2C(=O)N(Cc2cc(F)cc(C(F)(F)F)c2)[C@H]1c1ccc(CO)cc1`, the composite z-score in assay [1] was 1.34; in assay [2] it was -0.226; in [3] it was 0.682; in [5], -1.23; in [6], -0.465; in assay [7], -1.63. Further, the composite z-score in [8] is -1.19; in assay [9] it was -0.878; in assay [10] it was 0.376. In addition, the z-score in [4] is -0.249 (inactive).
